Assay results as given in PubChem BioAssay (Tox21).
Inconclusive results are not listed. Values without a mark were called inactive. Activity calls are given as the source filed them. Calls follow the shape of the dose curve; as a rule, active = well fitted activation curve with a large enough effect in the repeat runs; inconclusive = weak or mixed curves; inactive = flat fitted curve, though single readings scatter.

Experiment: A CellTox Green Cytotoxicity Assay to monitor cytotoxicity in HepG2 cells - 16 hour (AID 1224876); also: nearly all actives have a fitted effect of over 45% in size
Conditions: CellTox Green fluorescence; series mostly up to 76.8 µM; cytotoxicity increase: at the top concentration
Excerpt: National Center for Advancing Translational Sciences [NCATS]
NIH Chemical Genomics Center [NCGC]
U.S. Environmental Protection Agency [EPA]
National Institutes of Environmental Health Sciences [NIEHS]
National Toxicology Program [NTP]
Cell-based models are critical for drug discovery. Determining the natural cytotoxic effects resulting from test compounds is an essential research activity. A CellTox Green Cytotoxicity Assay to monitor cytotoxicity in real time of continues cell culture during 40 hours of the compound treatment was used to screen Tox21 10K library compounds in HepG2 cells. CellTox Green Cytotoxicity Assay is a nonlytic, homogeneous, biofluorescent method to measure cytotoxicity in cell culture after experimental manipulation. The assay system uses a proprietary asymmetric cyanine dye that is excluded from viable cells but preferentially stains the dead cell's DNA. […] Viable cells produce no appreciable increases in fluorescence. Therefore, the fluorescence signal produced by the binding interaction with dead cell DNA is proportional to cytotoxicity.
The mixture of HepG2 cell suspension and reagents were dispensed at 600cells/6 ul/well in 1536-well tissue culture treated black solid bottom plates using a Multidrop dispenser. After the assay plates were incubated at a 37 C/5% CO2 incubator for 5 hours, 23 nL of compounds dissolved in DMSO, positive and negative controls was transferred to the assay plate by a pintool work station. The plates were incubated at 37 C for 40 hours. The fluorescence intensity were measured at 0h, 8h, 16h, 24h, 32h and 40h time points using ViewLux plate reader during compound treatment.
% is scaled to controls: 0 for no effect and ±100 for the full control effect; potency is read from the fitted curve at half-maximal effect.

Going from `O=C(O)CNCC(=O)O` to `NC(N)=NCCC[C@H](N)C(=O)O`, the cytotoxicity increase rises from -9.02% [at 6.97 µM] to -5.32% [at 6.97 µM].

Compared with `CN(C)C(=O)NC1(c2ccccc2)CCN(CC[C@@]2(c3ccc(F)c(F)c3)CN(C(=O)c3ccccc3)CCO2)CC1`, `O=C(OCCCCCCOC(=O)c1ccccc1)c1ccccc1` is lower in “cytotoxicity increase” value: 1.33% for the first, -0.758% for the second.

First: O=[N+]([O-])c1ccc2[nH]ncc2c1
Second: CCNc1cc(O)ccc1C
The “cytotoxicity increase” value of the first is lower: -10.5% for the first, -0.127% for the second.

Compared with `CO[C@@H]1[C@H](OC(=O)/C=C/C=C/C=C/C=C/C(=O)O)CC[C@]2(CO2)[C@H]1[C@@]1(C)O[C@@H]1CC=C(C)C`, `C[C@H](CCC(=O)O)[C@H]1CC[C@H]2[C@@H]3CC[C@@H]4C[C@H](O)CC[C@]4(C)[C@H]3C[C@H](O)[C@]12C` is higher in “cytotoxicity increase” value: -3.3% for the first, 22.3% for the second.

Going from `CC(=O)[O][Al]` to `O=C(O)CC(=O)C(=O)O`, the “cytotoxicity increase” value falls from -0.648% to -15.6%.

Compared with `Nc1cccc(S(=O)(=O)c2cccc(N)c2)c1`, `Nc1ccccc1S(=O)(=O)c1ccccc1` is lower in “cytotoxicity increase” value: -2.85% for the first, -17.8% for the second.

Going from `CCC(C)c1cc(C(C)(C)C)c(O)c(C(C)(C)C)c1` (stereo not given) to `CCC(CC)Nc1ccc(C)c(C)c1`, the “cytotoxicity increase” value rises from 0.0448% to 21.9%.

First: CCCCC(CC)CN1C(=O)C2C3C=CC(C3)C2C1=O (stereo not given)
Second: CCCCCCCCCCCC(=O)OC[C@@H](O)[C@H]1OC[C@H](OCCO)[C@H]1OCCO
The “cytotoxicity increase” value of the first is higher: 9.34% for the first, 6.51% for the second.

Compared with `O=C(O)C1(C(=O)Nc2ccc(Cl)cc2Cl)CC1`, `COc1cc(Cl)ccc1Oc1ccc(Cl)cc1Cl` is lower in “cytotoxicity increase” value: -4.8% for the first, -9.14% for the second.

Compared with `Cn1c(=O)cc(Oc2ccc(F)cc2F)c2cnc(NCC(C)(C)O)nc21`, `CC(C)CC(=O)C1C(=O)c2ccccc2C1=O` is higher in “cytotoxicity increase” value: 1.59% for the first, 9.21% for the second.

First: CC1CCC(=O)C1=O (stereo not given)
Second: CC1=CC[C@H](C(C)C)C=C1
The “cytotoxicity increase” value of the first is lower: 10.7% for the first, 26.6% for the second.

First: O=S(=O)(Oc1ccc(Cl)cc1)c1ccccc1
Second: CCOc1ccc(N=Nc2ccc(/C=C/c3ccc(N=Nc4ccc(OCC)cc4)cc3S(=O)(=O)O)c(S(=O)(=O)O)c2)cc1
The “cytotoxicity increase” value of the first is higher: 1.13% for the first, -34.9% for the second.

In the case of `C=CCOC(=O)CCC1CCCCC1`, the “cytotoxicity increase” value was -0.146%.

First: CCN(CC)CCNC(=O)c1cc(Br)c(N)cc1OC
Second: Cc1cccc(C)c1NC(=O)CN(CC(=O)O)CC(=O)O
The “cytotoxicity increase” value of the first is higher: 5.58% [at 35.3 µM] for the first, 2.78% [at 35.3 µM] for the second.

Going from `CCC(=O)O[C@]1(C(=O)CCl)[C@@H](C)C[C@H]2[C@@H]3CCC4=CC(=O)C=C[C@]4(C)[C@@]3(F)[C@@H](O)C[C@@]21C` to `C[C@H]1C[C@H]2[C@@H]3CCC4=CC(=O)C=C[C@]4(C)[C@@]3(Cl)[C@@H](O)C[C@]2(C)[C@@]1(O)C(=O)CO`, the “cytotoxicity increase” value rises from -16.2% [at 35.3 µM] to 4.58% [at 35.3 µM].

Compared with `COc1ccnc(CS(=O)c2nc3ccc(OC(F)F)cc3[nH]2)c1OC` (stereo not given), `C#Cc1cccc(Nc2ncnc3cc(OCCOC)c(OCCOC)cc23)c1` is higher in “cytotoxicity increase” value: -10.6% [at 35.3 µM] for the first, 5.89% [at 35.3 µM] for the second.

Going from `CCCCC1=NC2(CCCC2)C(=O)N1Cc1ccc(-c2ccccc2-c2nn[nH]n2)cc1` to `CCO[C@H](Cc1ccc(OCCc2ccc(OS(C)(=O)=O)cc2)cc1)C(=O)O`, the “cytotoxicity increase” value falls from 1.79% [at 35.3 µM] to -3.61% [at 35.3 µM].

Compared with `Nc1ccc([N+](=O)[O-])c(C(F)(F)F)c1`, `Nc1c(CC(=O)O)cccc1C(=O)c1ccc(Br)cc1` is higher in “cytotoxicity increase” value: -12.3% [at 35.3 µM] for the first, 0.0145% [at 35.3 µM] for the second.

With `Cc1cc(N)c2cc(NC(=O)Nc3ccc4nc(C)cc(N)c4c3)ccc2n1` the “cytotoxicity increase” value was -45.4% [at 35.3 µM].

For `CNCCCN1c2ccccc2CCc2ccccc21`, the Potency was 26.8 µM (active).
In the case of `CNCCCCOc1ccccc1Cc1ccccc1`, the Potency was 23.9 µM (active).

Compared with `CC(CSC(=O)c1ccccc1)C(=O)N1C[C@@H](Sc2ccccc2)C[C@H]1C(=O)O` (stereo not given in full), `Cc1[nH]c(C)c(Cl)c(=O)c1Cl` is lower in cytotoxicity increase: -2.05% [at 15.8 µM] for the first, -3.96% [at 15.8 µM] for the second.
